# Records with an inconclusive call do not appear. Active and inactive are the calls of the source. Calls come from the whole dose curve; as a rule, active = well fitted inhibition curve with a large enough effect; inconclusive = small, poorly fitted or top-dose-only effect; inactive = no such curve, though single readings can be large or run the other way.
# Test: Primary qHTS for inhibitors of La Crosse Virus (LACV) - induced cell death in SH-SY5Y cells (AID 1508616);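 note: top concentration of the series differs between compounds; 0% = infected DMSO wells and 100% = uninfected DMSO wells; higher means more rescue of cells from virus-induced death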
# Conditions: SH-SY5Y LACV cytopathicity rescue, ATP luminescence, 6 d; series mostly up to 9.63 µM; activity change: at the top concentration
# Outline: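 Rescue of virus-induced death was read as ATPLite luminescence after 6 days at 37C, scaled between DMSO wells with LACV and without virus. Cells were SH-SY5Y, 6000/well, infected at 0.01 MOI after compound addition.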
row,SMILES,activity change
1,CCCCC(CC)COC(=O)c1ccccc1C(=O)OCC(CC)CCCC (centres undefined),43.4% [at 8.54 µM] (inactive)
2,CS(=O)(=O)c1ccc(C(=O)C2C(=O)CCCC2=O)c([N+](=O)[O-])c1,-2.41% [at 8.54 µM] (inactive)
3,O=S(=O)(O)C(F)(F)C(F)(F)C(F)(F)C(F)(F)F,-11% (inactive)
4,COC(C)(C)CCCC(C)C/C=C/C(C)=C/C(=O)OC(C)C (centres undefined),3.34% [at 4.29 µM] (inactive)
5,CN[C@@H](C)[C@H](O)c1ccccc1,-14.6% [at 4.29 µM] (inactive)
6,O=S(=O)(c1ccc(Cl)cc1)c1ccc(Cl)cc1,-7.69% [at 8.54 µM] (inactive)
7,Cc1ccc(Cl)c(O)c1,11.5% [at 4.29 µM] (inactive)
8,COc1nn(CSP(=S)(OC)OC)c(=O)s1,40.4% [at 8.54 µM] (inactive)
9,COCCOCCO,-1.56% [at 8.54 µM] (inactive)
10,O=C(O)CCCOc1ccc(Cl)cc1Cl,44.7% [at 8.54 µM] (inactive)
11,CC(C)Oc1cccc(NC(=O)c2ccccc2C(F)(F)F)c1,46.2% [at 8.54 µM] (inactive)
12,O=C1C(I)=CC(=C(c2cc(I)c(O)c(I)c2)c2ccccc2C(=O)O)C=C1I,3.32% [at 4.29 µM] (inactive)
13,C=CCC1=C(C)C(OC(=O)C2C(C=C(C)C)C2(C)C)CC1=O (centres undefined),-3.88% [at 8.54 µM] (inactive)
14,O=C(O)COc1nc(Cl)c(Cl)cc1Cl,9.31% [at 8.54 µM] (inactive)
15,Nc1ccc([N+](=O)[O-])cc1,-7.34% [at 8.54 µM] (inactive)
16,CC(C)(C)NC[C@H](O)c1ccc(O)cc1Cl,-2.66% [at 4.29 µM] (inactive)
17,OCCCBr,0.191% [at 8.54 µM] (inactive)

row,SMILES,activity change
1,O=C(O)c1cc(Oc2ccc(C(F)(F)F)cc2Cl)ccc1[N+](=O)[O-],-11.6% [at 4.29 µM] (inactive)
2,CCCN(CCC)c1c([N+](=O)[O-])cc(S(N)(=O)=O)cc1[N+](=O)[O-],47.2% [at 8.54 µM] (inactive)
3,c1cc2ccc3cccc4ccc(c1)c2c34,-18.6% (inactive)
4,CC(C)(C)C(O)C(Oc1ccc(Cl)cc1)n1cncn1 (centres undefined),8.88% [at 8.54 µM] (inactive)
5,C=CC(=O)NCNC(=O)C=C,16.7% [at 8.54 µM] (inactive)
6,CC(O)CN1CCN(CC(=O)[O-])CCN(CC(=O)[O-])CCN(CC(=O)[O-])CC1.[Gd+3] (centres undefined),7% [at 4.29 µM] (inactive)
7,CCCCCCCCc1ccc(O)cc1,-6.81% [at 8.54 µM] (inactive)
8,O=[N+]([O-])c1c2ccccc2cc2ccccc12,-0.132% [at 8.54 µM] (inactive)
9,CO/C=C(/C(=O)OC)c1ccccc1Oc1cc(Oc2ccccc2C#N)ncn1,6.16% [at 8.54 µM] (inactive)
10,Nc1ccc(Sc2ccc(N)cc2)cc1,1.84% [at 8.54 µM] (inactive)
11,O=S(=O)(O)C(F)(F)C(F)(F)C(F)(F)C(F)(F)C(F)(F)C(F)(F)C(F)(F)C(F)(F)F,5.59% [at 8.54 µM] (inactive)
12,O=C(Nc1ccccc1-c1ccc(Cl)cc1)c1cccnc1Cl,31.4% [at 8.54 µM] (inactive)
13,Oc1ccc2c3c1O[C@H]1[C@@H](O)C=C[C@H]4[C@@H](C2)NCC[C@@]341,26.1% (inactive)
14,Nc1ccc(Cl)cc1N,-4.68% [at 8.54 µM] (inactive)
15,CC1=C(C(=O)O)N2C(=O)[C@@H](N)[C@H]2SC1,-1.92% [at 1.78 µM] (inactive)
16,Nc1c(Cl)c(Cl)c(Cl)c(Cl)c1Cl,-0.578% [at 8.54 µM] (inactive)
17,Fc1cc(Br)ccc1CBr,-3.24% [at 4.29 µM] (inactive)
